TDP1 cell noCPT: qHTS for Inhibitors of human tyrosyl-DNA phosphodiesterase 1 (TDP1): qHTS in cells in absence of CPT | Potency, µM (top dose mostly 46.2 µM), without a hit: at the highest dose activity change, negative = growth inhibition, most hits filed as inhibitors | AID 686978, 2013 | DT40 Tdp1-/- hTDP1 cells, no CPT, ATP luminescence, 48 h | 15% of 420,000 active; also: potency is read from the fitted curve at half-maximal effect; nearly all actives have a fitted effect of over 55% in size
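Chicken DT40 Tdp1-/- cells complemented with human TDP1, screened without camptothecin (DMSO vehicle only), 400 cells/well. Compounds pin-transferred, cells incubated at 37 °C for at least 48 hr. Growth read as ATP-dependent luminescence (CellTiter-Glo, 30 min at RT).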
HT1080-NT tox: kills 2HG-producing HT-1080-NT fibrosarcoma cells; Potency, µM (top dose mostly 46.1 µM), for the others: at the highest dose activity, negative = less viability, usual class: cytotoxic; HT-1080-NT fibrosarcoma viability, CellTiter-Glo ATP luminescence, 48 h; 1.6% of 360,000 active; AID 686970;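 also: NT is the 2HG producing partner of a matched IDH1 knockdown line; potency is read from the fitted curve at half-maximal effect; 0% = DMSO-treated cells and -100% = media-only wells without cells; nearly all actives have a fitted effect of over 55% in size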
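Viability of the 2HG-overproducing fibrosarcoma line after 48 hours of compound exposure at 37 degrees C was determined by luminescence with CellTiter-Glo, and concentration-effect curves were then fitted and categorized.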
IL-1B inflam inh: inhibitors of inflammasome signaling (IL-1 beta secretion); AID 743279; THP-1 LPS/ATP IL-1B secretion, AlphaLISA, 16 h; active compounds read low; 4.7% of 360,000 active; activity change, % at 57.5 µM; in the data active = activity change below about -50%; inconclusive = mostly about -30% to -49%
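THP-1 cells pretreated 1 hr with compounds (up to 57.5 uM final), then stimulated with LPS (250 ng/mL final) plus ATP (1.25 mM final); secreted IL-1B measured by AlphaLISA after 16 hr, decreased signal indicating inhibition.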
uPA surface inh: cell surface uPA generation inhibition; 0.31% of 330,000 active; Potency, µM (titrated, usually from 38.3 µM), without a hit: at the highest dose activity change, negative = inhibition, most hits filed as inhibitors; cell surface uPA generation assay, qHTS; active = well fitted inhibition curve with a large enough effect; inconclusive = small, poorly fitted or top-dose-only effect; inactive = no such curve, though single readings can be large or run the other way; tested in mouse RAW 264.7 cells; also: potency is read from the fitted curve at half-maximal effect; nearly all actives have a fitted effect of over 55% in size
HT1080 IDH1KD tx: kills HT-1080 cells with IDH1 knockdown; HT-1080 IDH1 knockdown viability, ATP luminescence, 48 h; Potency, µM (titrated, usually from 46.1 µM), for the others: top-dose activity, negative = toxicity, most hits filed as cytotoxic; 2% of 360,000 active; AID 686971;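 also: potency is read from the fitted curve at half-maximal effect; 0% = DMSO wells and -100% = cell-free medium wells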
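CellTiter-Glo luminescence after 48 h compound exposure at 37 degrees C of IDH1-knockdown HT-1080 cells in 5% FBS RPMI. %Activity scaled between DMSO wells and cell-free media wells, with curves fitted and assigned curve classes.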
DT40 TDP1 CPT: DT40-hTDP1 cell growth loss with CPT. chicken DT40 Tdp1-/-;hTDP1 cells + 20 nM CPT, ATP luminescence, 48 h. Potency, µM (titrated, usually from 46.2 µM), without a hit: top-dose activity change, negative = growth inhibition, most hits filed as inhibitors. 12% of 420,000 active. AID 686979; also: potency is read from the fitted curve at half-maximal effect; nearly all actives have a fitted effect of over 55% in size
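Cell growth measured by CellTiter-Glo luminescence after a minimum 48 h, 37 C compound exposure with 20 nM CPT in Tdp1-knockout DT40 cells stably expressing hTDP1, seeded 400/well; qHTS titration format.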
* = called active by the depositor; ? = inconclusive; . = no result shown; [ ] = remark or other dose. Sampled rows, rich in hits. Any-hit rate of the full collection: about 19%. Unless noted, calls follow the shape of the dose curve; as a rule, active = well fitted curve in the direction sought with a large enough effect; inconclusive = small, poorly fitted or top-dose-only effect, or another doubt; inactive = no such curve, though single readings can be large; an effect the other way counts as inactive or inconclusive. Unless noted, % is scaled to controls: 0 for no effect and ±100 for the full control effect.

SMILES	TDP1 cell noCPT	HT1080-NT tox	IL-1B inflam inh	uPA surface inh	HT1080 IDH1KD tx	DT40 TDP1 CPT
COc1cc(OC)nc(Nc2nc(CN)cs2)n1	?	?	-3	.	5%	-30%
CC(=O)c1ccc(NS(=O)(=O)c2cccc3cccnc23)cc1	?	0%	3	.	0%	?
CC(C)Cn1c(SCC(=O)N2CCCc3ccccc32)nc2ccccc2c1=O	18µM*	-26%	-66*	13%	-30%	16µM*
COc1ccccc1-[n+]1c(C)cc(/C=C2\Sc3ccccc3N2C)cc1C	0.021µM*	2.6µM*	-63*	?	0.58µM*	0.065µM*
CC1CCCC(NC(=O)CSc2ccc(F)cc2)C1C (stereo not given)	3%	-7%	-8	1%	-8%	-2%
COc1cccc(C(=O)Nc2c(C(=O)c3ccc(F)cc3)oc3ccccc23)c1	-6%	.	.	.	.	-14%
O=C(CC1CS(=O)(=O)CC1CC(=O)Nc1ccc2c(c1)OCCO2)Nc1ccc2c(c1)OCCO2 (stereo not given)	-24%	-2%	-6	0%	0%	-17%
CC(O)(c1cccnc1)c1nc(-c2cccc(C(F)(F)F)c2)cs1 (stereo not given)	15µM*	23µM*	-7	.	?	18µM*
O=C(COC(=O)c1nc(Cl)ccc1Cl)Nc1cccc(S(=O)(=O)N2CCOCC2)c1	0%	-3%	2	2%	0%	-14%
CC(=O)Nc1ccc(S(=O)(=O)NCCc2csc3nc(-c4ccc(Cl)cc4)nn23)cc1	16µM*	.	.	.	.	21µM*
COc1ccc(Cl)cc1NC(=O)CN(C)CC(=O)Nc1cccc(S(=O)(=O)N2CCCC2)c1	?	-26%	?	2%	-16%	23µM*
CCC(C)NC(=O)CSc1nc2n[nH]c(C)c2c(=N)n1-c1cc(Cl)ccc1C (stereo not given)	16µM*	.	.	.	.	?
Cc1ccc(CNC(=O)c2ccc(N3CCC4(CC3)CC(c3cccc(Br)c3)=NO4)c([N+](=O)[O-])c2)cc1	?	0%	-9	6%	1%	10µM*
CCOC(=O)c1ccc(N=c2sc(C(=O)OC)cc(=O)n2Cc2ccco2)cc1	21µM*	?	-22	6.3µM*	?	13µM*
CC[C@@H](C)[C@H](CN[C@H](CNC)C(C)C)NC[C@@H](C)c1ccc(CC(C)C)cc1	1.5µM*	?	-23	?	?	1.5µM*
CC(C)C1C(=O)N(Cc2cn(CCC3OCCO3)nn2)CCS(=O)(=O)N1Cc1ccc(-c2ccccc2)cc1 (stereo not given)	?	-7%	-18	.	-22%	?
O=C(COC(=O)c1ccc(O)cc1)Nc1cc(C(F)(F)F)ccc1N1CCOCC1	-1%	6%	51	2%	8%	0%
CC(C(=O)Nc1nc(-c2ccc(F)cc2)cs1)N1C(=O)C2CC=CCC2C1=O (stereo not given)	-18%	10%	-81*	-1%	21%	?
Cc1cc(-c2ccccc2)n2ncnc2n1	3%	9%	-10	12%	6%	1%
CCc1nc2c(OCc3ccc(Cl)cc3Cl)cccn2c1N(C)C(=O)C1CC1	?	?	-12	.	-20%	?
CCOC(=O)C1(C)CCCN(C(=O)c2cccs2)C1 (stereo not given)	9%	1%	45	.	4%	-12%
O=C(CSc1nnc(-c2ccccc2F)n1C1CC1)NCc1ccco1	-6%	6%	2	9%	10%	12%
O=C(Nc1cccnc1)Nc1ccc(Br)cc1Cl	?	0%	?	0%	3%	?
CCOC(=O)c1cc(-c2ccc(C)cc2)n(CC(=O)Nc2cc(C)ccc2C)c1C	15µM*	.	.	.	.	21µM*
OC(c1ccc(CN2CCCCC2)cc1)c1ncc(-c2ccccc2)[nH]1 (stereo not given)	-14%	-5%	-2	.	?	5%
SMILES	TDP1 cell noCPT	HT1080-NT tox	IL-1B inflam inh	uPA surface inh	HT1080 IDH1KD tx	DT40 TDP1 CPT
Cc1cnc(C(=O)NCc2ccc(Cl)cc2Cl)cn1	-28%	-15%	-5	-1%	-21%	-2%
CCN(CC)c1ccc(/C=N/Nc2ccc(C)cc2)c(O)c1	12µM*	-7%	-7	6%	-6%	12µM*
CCN(CC)c1ccc(/C=N/Nc2nc3ccccc3[nH]2)cc1	4.6µM*	?	-85*	?	?	3.3µM*
CCCCCCNS(=O)(=O)c1ccc(NC(=O)C2CCCO2)cc1 (stereo not given)	10µM*	1%	6	3%	3%	9.2µM*
Cc1ccccc1OCc1nnc(SCc2cc(=O)c3ccccc3[nH]2)n1C	15µM*	.	.	.	.	13µM*
CCOC(=O)N1CCN(C(=O)c2cc(COc3ccc4ncccc4c3)on2)CC1	6.5µM*	-10%	-10	-7%	-17%	6.5µM*
CCOC(=O)N1CCC(N(CCN(C)C)C(=S)Nc2ccc(Oc3ccccc3)cc2)CC1	-23%	2%	-89*	1%	13%	-9%
CCOC(=O)c1cnc2ccc(C(=O)OC)cc2c1Nc1ccc(OCc2ccccc2Cl)cc1	?	.	.	.	.	-12%
COc1ccc(-c2csc(NC(=O)C3COc4ccccc4O3)n2)cc1OC (stereo not given)	13µM*	-15%	?	-9%	-7%	16µM*
COc1cc(Br)c(CCNC(=O)Cc2ccccc2)cc1OC	-23%	30%	6	-6%	19%	-30%
Cc1cccc(C)c1NC(=S)N1CCC(c2ccccc2)C1 (stereo not given)	?	-4%	-15	0%	2%	-2%
Cc1cccnc1CCNC(=O)c1ccc(OC2CCN(Cc3ccccn3)CC2)cc1	-17%	8%	0	-2%	14%	-8%
Cc1ccc(NC(=O)N2CCN(C)c3ncccc32)cc1C	3%	.	.	.	.	2%
CCOC(=O)c1sc2nc(N3CCOCC3)c3c(c2c1N)CC(C(C)C)OC3 (stereo not given)	-13%	7%	-6	6%	11%	8.2µM*
O=C1NC[C@H](CCCCN2C[C@H](Cc3ccccc3)N(CCC3CCCCC3)C(=O)C2=O)N(Cc2ccccc2)C1=O	?	21%	20	.	14%	?
CCOC(=O)c1ccc(NC(=O)Cn2nc3c4ccccc4n(Cc4cccc(F)c4)cc-3c2=O)cc1	?	.	.	.	.	22%
